# Results filed as inconclusive are left out. Activity calls are given as the source filed them. Rule for the calls: active = hit-call score of the fitted dose curve at least 0.9, where 1 is the maximum; inconclusive = response in the unintended direction; inactive = score below 0.9. Where a SMILES comes first, the peptide text is derived from it. Bridges are numbered along the chain shown (N, C = ends). [ ]: non-standard residue; d: D form. Orn = NCCC[C@H](N)C(=O)O; Mpa = O=C(O)CCS
# Experiment: TOX21_p53_BLA_p2_viability: Viability Assessment in the Tox21 HCT-116 p53 Agonism Beta-lactamase Assay, Phase 2 (AID 2283591);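 note: compound exposure lasted 16 h at 37 °C; actives lower the ATP signal meaning cytotoxicity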
# Description: TOX21_p53_BLA_p2 is a cell-based, single-readout assay that uses HCT116, a human intestinal cell line, […] in a 1536-well plate.TOX21_p53_BLA_p2_viability is an assay readout measuring cellular ATP content and detected with CellTiter-Glo Luciferase-coupled ATP quantitation.TOX21_p53_BLA_p2_viability used a type of viability reporter where loss-of-signal activity can be used to understand changes in the cell viability. Furthermore, this assay endpoint can be referred to as a secondary readout, because this assay has produced multiple assay endpoints where this one serves a viability function. To generalize the intended target to other relatable targets, this assay endpoint is annotated to the cell cycle intended target family, where the subfamily is cytotoxicity.
# Thawing Method: Place 14 mL of pre-warmed thaw medium into a 15 mL of conical tub. Remove the vial of cells to be thawed from liquid nitrogen and thaw rapidly by placing at 37C in a water bath with gentle agitation for 1-2 minutes. Decontaminate the vial by wiping with 70% ethanol before opening in a biological safety cabinet. Transfer the vial contents drop-wise into 14 mL of thaw medium in a sterile 15-mL conical tub. Centrifuge cells at 900 rpm for 4 minutes and resuspend in thaw medium. Transfer contents to the T75 tissue culture flask containing Thaw Medium and place flask in a humidified 37C/5% CO2 incubator. Switch to growth medium at first passage.Propagation Method: Aspirate medium, rinse once in DPBS, add 0.25% Trypsin/EDTA and swirl to coat the cell evenly. Add an equal volume of Growth Medium to inactivate Trypsin after 2-3 minutes incubation at 37C. Centrifuge cells at 900 rpm for 4 minutes and resuspend in growth medium. Cell should be passage or fed at least twice a week.Assay Protocol: Harvest cells from culture in growth medium and resuspend in assay medium. 2.2 Dispense 4000 cells/5 uL/well into 1536-well black/clear bottom plates using a Multidrop dispenser. After the cells were incubated at 37C for 5 hours, 23 nL of compounds dissolved in DMSO were transferred to the assay plate by a PinTool resulting in a 217-fold dilution. Incubate the plates for 16 hours at 37C, 5% CO2. Add 1 uL of 6X LiveBLAzer FRET B/G (CCF4-AM) Substrate Mixture to each well using a BioRAPTR dispenser and incubate the plates at room temperature for 2 hours. Measure fluorescence intensity at 460 and 530 nm emission and 405 nm excitation by an Envision detector. Data is expressed as the ratio of 460nm/530nm emissions. Add 4 uL of Cell-titer Glo to each well using BioRAPTR and incubate the plates at room temperature for […]. For cell viability readout that measures cytotoxicity, 4 ul/well of CellTiter-Glo reagent was added into the assay plates using a Flying Reagent Dispenser. After 30 min incubation at room temperature, the luminescence intensity in the plates was measured using a ViewLux plate reader.
Structure (SMILES),outcome,AC50
Cc1cc(C(=O)NCCc2ccc(S(=O)(=O)NC(=O)NN3CCCCCC3)cc2)no1,inactive,
C1C[C@@H]2[C@H]3CC[C@H](C3)[C@@H]2C1,inactive,
CCCCCC[C@@H](CCC)C(=O)O,inactive,
CC(O)CN(C)C (stereo not given),inactive,
CC(C)=CCC1C(=O)N(c2ccccc2)N(c2ccccc2)C1=O,,32.6 µM (active)
NC(=S)N=Nc1ccc(NN=C(N)N)cc1,inactive,
CNCCCN1c2ccccc2CCc2ccccc21,inactive,
Nc1cc(=O)[nH]c(N)n1,inactive,
Nc1cc(Cl)c([N+](=O)[O-])cc1O,inactive,
CC/C=C\CCCCCO,inactive,
CCCOc1ccccc1-c1nc2n[nH]nc2c(=O)[nH]1,inactive,
O=C1c2cccc(O)c2C(=O)c2c(O)cccc21,inactive,
Cc1cc(-c2ccc(N=Nc3ccc4c(S(=O)(=O)O)cc(S(=O)(=O)O)c(N)c4c3O)c(C)c2)ccc1N=Nc1ccc2c(S(=O)(=O)O)cc(S(=O)(=O)O)c(N)c2c1O,inactive,
CCCCCCCCCCCC(=O)N(CCO)CCO,inactive,
COC(=O)C1=C(C)NC(C)=C(C(=O)OCCCN2CCC(c3ccccc3)(c3ccccc3)CC2)C1c1cccc([N+](=O)[O-])c1 (stereo not given),,32.9 µM (active)
COC(=O)C1CC(=O)C(C(=O)OC)CC1=O (stereo not given),inactive,
CC(C)COC(=O)c1ccc(N)cc1,inactive,
CC(=O)CCc1ccccc1,inactive,
COC(C)(OC)OC,inactive,
CCCCCCCCCCCCCCCCCCOCC(O)CO (stereo not given),inactive,

Structure (SMILES),outcome,AC50
CCOC(=O)c1ccc(NC(=O)CN2CCCCC2)cc1,inactive,
CCCCc1nc(Cl)c(CO)n1Cc1ccc(-c2ccccc2-c2nn[nH]n2)cc1,inactive,
CC(C)OC(=O)OCOP(=O)(CO[C@H](C)Cn1cnc2c(N)ncnc21)OCOC(=O)OC(C)C,inactive,
CCN(Cc1ccccc1)c1ccccc1,inactive,
Cc1ccccn1,inactive,
CC1=C2[C@@H]([C@H](C)CC[C@H]2/C=C(\C)C(=O)O)[C@H](O)C1,inactive,
CCn1cc(C(=O)O)c(=O)c2cc(F)c(N3CCNC(C)C3)c(F)c21 (stereo not given),inactive,
Cc1cccc(C)c1NC(=O)c1cc(S(N)(=O)=O)c(Cl)cc1O,inactive,
CCOc1ccc(C[C@H]2NC(=O)CCSSC[C@@H](C(=O)N3CCC[C@H]3C(=O)N[C@@H](CCCN)C(=O)NCC(N)=O)NC(=O)[C@H](CC(N)=O)NC(=O)[C@H]([C@@H](C)O)NC(=O)[C@H]([C@@H](C)CC)NC2=O)cc1 ([Mpa][dY](Et)ITNCP[Orn]G-NH2; disulfide 1-6),inactive,
CN(Cc1cc(Br)cc(Br)c1N)C1CCCCC1,inactive,
CC(=C(CCO)SSCC1CCCO1)N(C=O)Cc1cnc(C)nc1N (stereo not given),inactive,
CCOC(=O)c1c(C)n(C)c2ccc(O)cc12,inactive,
COc1nc(N)nc2c1ncn2[C@@H]1O[C@H](CO)[C@@H](O)[C@@H]1O,inactive,
O=C1CCC(=O)O1,inactive,
CC[C@@H](C(=O)[C@@H](C)[C@@H](O)[C@H](C)[C@@H]1O[C@@H]([C@@H](CC)C(=O)O)CC[C@@H]1C)[C@H]1O[C@]2(C=C[C@@H](O)[C@]3(CC[C@@](C)([C@H]4CC[C@](O)(CC)[C@H](C)O4)O3)O2)[C@H](C)C[C@@H]1C,inactive,
CCCc1cc(C(N)=S)ccn1,inactive,
CC(=O)O[C@H]1C[C@@H]2CC[C@@H]3[C@H](CC[C@@]4(C)[C@H]3C[C@H]([N+]3(C)CCCCC3)[C@@H]4OC(C)=O)[C@@]2(C)C[C@@H]1N1CCCCC1,inactive,
CC[C@H]1OC(=O)C[C@@H](O)[C@H](C)[C@@H](O[C@@H]2O[C@H](C)[C@@H](O[C@H]3C[C@@](C)(O)[C@@H](O)[C@H](C)O3)[C@H](N(C)C)[C@H]2O)[C@@H](CC=O)C[C@@H](C)C(=O)/C=C/C(C)=C/[C@@H]1CO[C@@H]1O[C@H](C)[C@@H](O)[C@@H](OC)[C@H]1OC,inactive,
NNc1ccc(C(=O)O)cc1,inactive,
COc1cc(-c2ccc(-[n+]3nc(-c4ccccc4)nn3-c3ccc([N+](=O)[O-])cc3)c(OC)c2)ccc1-[n+]1nc(-c2ccccc2)nn1-c1ccc([N+](=O)[O-])cc1,,13 µM (active)
